Results as given in PubChem BioAssay (EPA / NIEHS).
Inconclusive results are not listed. The source made the active and inactive calls. The calls were made as follows: active = hit-call score of the fitted dose curve at least 0.9, where 1 is the maximum; inconclusive = response in the unintended direction; inactive = score below 0.9.

What follows are molecules tested against Bile acid receptor (Homo sapiens) (UniProt Q96RI1) (assay: OT_FXR_FXRSRC1_0480: Odyssey Thera (OT) 8-hour HEK293T Protein-Complementation Assay for Farnesoid X receptor/SRC-1 Co-activator (AID 2283383)).
Bile acid receptor (Homo sapiens), sequence (Q96RI1 whole entry, looked up): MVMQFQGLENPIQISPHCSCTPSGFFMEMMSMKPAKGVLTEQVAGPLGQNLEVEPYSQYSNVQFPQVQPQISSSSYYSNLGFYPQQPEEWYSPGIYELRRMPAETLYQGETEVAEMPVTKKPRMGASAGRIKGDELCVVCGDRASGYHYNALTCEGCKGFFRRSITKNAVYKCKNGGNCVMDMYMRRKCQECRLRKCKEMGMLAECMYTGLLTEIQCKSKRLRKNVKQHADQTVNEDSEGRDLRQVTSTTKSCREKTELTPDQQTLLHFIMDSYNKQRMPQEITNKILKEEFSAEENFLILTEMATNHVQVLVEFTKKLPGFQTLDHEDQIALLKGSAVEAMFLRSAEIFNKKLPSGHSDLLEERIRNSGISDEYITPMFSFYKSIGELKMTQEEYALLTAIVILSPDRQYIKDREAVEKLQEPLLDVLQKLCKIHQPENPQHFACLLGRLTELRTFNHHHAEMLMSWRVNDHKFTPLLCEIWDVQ
Summary of the method: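 Readings were taken 8 h after dosing HEK293T cells in a split-reporter complementation format pairing FXR with SRC-1. Increased fluorescence relative to DMSO-treated wells defined activity.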
With `O=C(Nc1ccccc1)c1cc(Cl)ccc1O` the outcome was “inactive”. `CCN1CN(CC)CN(CC)C1` was tested, and the outcome was “inactive”. In the case of `O=C(O)C1CCC(C(=O)O)CC1` (stereo not drawn), the outcome is reported as “inactive”. With `CCCCc1ccc(Cl)cc1` the outcome was “inactive”. With `CCCCC(=O)O` the outcome was “inactive”. `Nc1ccc(C(=O)O)cc1` was tested, and the outcome was “inactive”. With `CCCCNS(=O)(=O)c1ccccc1` the outcome was “inactive”. `CC(C)(C)C1CCC(=O)CC1` was tested, and the outcome was “inactive”. With `CCCCCCCCC(CO)CCCCCC` (stereo not drawn) the outcome was “inactive”. In the case of `CCCCCCOC(=O)CCCCC(=O)OCCCCCC`, the outcome is reported as “inactive”. `CCCCNC(=S)NCCCC` was tested, and the outcome was “inactive”. `CCCCC(CC)COS(=O)(=O)O` (stereo not drawn) was tested, and the outcome was “inactive”. `CCOC(=O)C1=NOC(c2ccccc2)(c2ccccc2)C1` was tested, and the outcome was “inactive”. For `CCOC(=O)c1ccccc1C`, the outcome was “inactive”. `CCCCC(C=O)CC` (stereo not drawn) was tested, and the outcome was “inactive”.

These molecules were tested against Bile acid receptor (Homo sapiens) (UniProt Q96RI1) (assay: OT_FXR_FXRSRC1_1440: Odyssey Thera (OT) 24-hour HEK293T Protein-Complementation Assay for Farnesoid X receptor/SRC-1 Co-activator (AID 2283384)).
Summary of the method: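 Single endpoint, analysed for increased fluorescence against DMSO controls. HEK293T cells carrying FXR and SRC-1 linked to complementary reporter halves were exposed to chemicals for 24 h before reading.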
For `O=C(Nc1ccccc1)c1cc(Cl)ccc1O`, the AC50 was 17.5 µM (active). In the case of `CCN1CN(CC)CN(CC)C1`, the outcome is reported as “inactive”. `CCCCc1ccc(Cl)cc1` was tested, and the outcome was “inactive”. With `CCCCCC(=O)OCC` the outcome was “inactive”. `CN(C)Cc1cc(CN(C)C)c(O)c(CN(C)C)c1` was tested, and the outcome was “inactive”. In the case of `Nc1ccc(C(=O)O)cc1`, the outcome is reported as “inactive”. With `CCCCNS(=O)(=O)c1ccccc1` the outcome was “inactive”. In the case of `CC(C)(C)C1CCC(=O)CC1`, the outcome is reported as “inactive”. With `CCCCCCCCC(CO)CCCCCC` (stereo not drawn) the outcome was “inactive”. For `CCCCCCOC(=O)CCCCC(=O)OCCCCCC`, the outcome was “inactive”. For `CCCCNC(=S)NCCCC`, the outcome was “inactive”. For `CCOC(=O)C1=NOC(c2ccccc2)(c2ccccc2)C1`, the outcome was “inactive”. In the case of `O=C(O)c1ccc2c(c1)C(=O)OC2=O`, the outcome is reported as “inactive”.

Each molecule was assayed against Retinoic acid receptor RXR-alpha (Homo sapiens) (UniProt P19793) (assay: OT_NURR1_NURR1RXRa_0480: Odyssey Thera (OT) 8-hour HEK293T Protein Complementation Assay for Nurr1/retinoid X receptor (RXR) (AID 2283385)).
Retinoic acid receptor RXR-alpha (Homo sapiens), sequence (P19793 whole entry, looked up, the tested form may be a part): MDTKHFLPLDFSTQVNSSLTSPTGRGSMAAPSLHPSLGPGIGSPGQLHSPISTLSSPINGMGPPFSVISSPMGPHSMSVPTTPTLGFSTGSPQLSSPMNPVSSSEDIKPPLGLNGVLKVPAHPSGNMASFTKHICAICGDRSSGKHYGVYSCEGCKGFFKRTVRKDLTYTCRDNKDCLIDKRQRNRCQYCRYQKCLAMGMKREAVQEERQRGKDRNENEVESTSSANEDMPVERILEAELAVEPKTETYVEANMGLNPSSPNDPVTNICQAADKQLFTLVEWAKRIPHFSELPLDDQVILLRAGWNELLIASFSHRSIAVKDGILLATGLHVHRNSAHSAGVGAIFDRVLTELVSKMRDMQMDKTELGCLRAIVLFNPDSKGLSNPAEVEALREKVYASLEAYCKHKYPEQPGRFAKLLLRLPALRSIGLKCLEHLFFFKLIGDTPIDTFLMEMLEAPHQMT
Summary of the method: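 Gain in fluorescent complementation signal over DMSO, measured 8 hours after chemical dosing of human kidney HEK293T cells, indicated enhanced Nurr1–RXRα association.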
In the case of `O=C(Nc1ccccc1)c1cc(Cl)ccc1O`, the outcome is reported as “inactive”. In the case of `CCN1CN(CC)CN(CC)C1`, the outcome is reported as “inactive”. With `CCCCc1ccc(Cl)cc1` the outcome was “inactive”. `CCOC(=O)c1ccc(C)cc1` was tested, and the outcome was “inactive”. For `CC(C)c1ccc(O)c(C(C)C)c1`, the outcome was “inactive”. With `C=C[C@@]1(C)CC(=O)[C@]2(O)[C@@]3(C)[C@@H](O)CCC(C)(C)[C@@H]3[C@H](O)[C@H](OC(C)=O)[C@@]2(C)O1` the AC50 was 0.183 µM (active). In the case of `CCCCOCCOC(=O)COc1ccc(Cl)cc1Cl`, the outcome is reported as “inactive”. In the case of `CN(C)c1ccc2nc3ccc(=[N+](C)C)cc-3sc2c1`, the AC50 is reported as 26.3 µM (active). For `Nc1ccc(C(=O)O)cc1`, the outcome was “inactive”. `Cc1c(C(=O)c2c[nH]n(C)c2=O)ccc(S(C)(=O)=O)c1C1=NOCC1` was tested, and the outcome was “inactive”. For `CC(=O)OCc1ccccc1`, the outcome was “inactive”. `CCCCCCCCCCCC(=O)N(C)CC(=O)O` was tested, and the outcome was “inactive”. `CC(=O)OC1CCCCC1C(C)(C)C` (stereo not drawn) was tested, and the outcome was “inactive”. With `CCc1cccc(C)c1N` the outcome was “inactive”. For `CC(C)(C)C1CCC(=O)CC1`, the outcome was “inactive”. For `O=S(=O)(O)c1ccc(N=Nc2c(O)ccc3ccccc23)cc1`, the outcome was “inactive”. For `CCCCNC(=S)NCCCC`, the outcome was “inactive”. In the case of `C=CCOC(=O)c1ccc(C(=O)OCC=C)c(C(=O)OCC=C)c1`, the outcome is reported as “inactive”. With `CCOC(=O)C1=NOC(c2ccccc2)(c2ccccc2)C1` the outcome was “inactive”. For `CCOC(=O)c1ccccc1C`, the outcome was “inactive”. For `O=C(O)c1ccc2c(c1)C(=O)OC2=O`, the outcome was “inactive”. In the case of `CCCCC(CC)COC(=O)/C=C/c1ccc(OC)cc1` (stereo not drawn), the outcome is reported as “inactive”.

What follows are molecules tested against Retinoic acid receptor RXR-alpha (Homo sapiens) (UniProt P19793) (assay: OT_NURR1_NURR1RXRa_1440: Odyssey Thera (OT) 24-hour HEK293T Protein Complementation Assay for Nurr1/retinoid X receptor (RXR) (AID 2283386)).
Summary of the method: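 Cell-based binding reporter: HEK293T cells, 24 h exposure, fluorescence-detected fragment complementation, DMSO as baseline.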
For `O=C(Nc1ccccc1)c1cc(Cl)ccc1O`, the AC50 was 16.1 µM (active). `O=C(O)C1CCC(C(=O)O)CC1` (stereo not drawn) was tested, and the outcome was “inactive”. `CCCCCC(=O)OCC` was tested, and the outcome was “inactive”. In the case of `CCOC(=O)c1ccc(C)cc1`, the outcome is reported as “inactive”. `C=C[C@@]1(C)CC(=O)[C@]2(O)[C@@]3(C)[C@@H](O)CCC(C)(C)[C@@H]3[C@H](O)[C@H](OC(C)=O)[C@@]2(C)O1` was tested, and the AC50 was 0.396 µM (active). For `CN(C)Cc1cc(CN(C)C)c(O)c(CN(C)C)c1`, the outcome was “inactive”. In the case of `CN(C)c1ccc2nc3ccc(=[N+](C)C)cc-3sc2c1`, the AC50 is reported as 15.3 µM (active). With `CCCCC(=O)O` the outcome was “inactive”. With `Cc1c(C(=O)c2c[nH]n(C)c2=O)ccc(S(C)(=O)=O)c1C1=NOCC1` the outcome was “inactive”. `COc1cc(O)c(C(=O)c2ccccc2)cc1S(=O)(=O)O` was tested, and the outcome was “inactive”. With `CC(=O)OC1CCCCC1C(C)(C)C` (stereo not drawn) the outcome was “inactive”. In the case of `CCc1cccc(C)c1N`, the outcome is reported as “inactive”. In the case of `CC(C)(C)C1CCC(=O)CC1`, the outcome is reported as “inactive”. With `O=S(=O)(O)c1ccc(N=Nc2c(O)ccc3ccccc23)cc1` the outcome was “inactive”. For `CCCCCCCCC(CO)CCCCCC` (stereo not drawn), the outcome was “inactive”. `CCCCCCOC(=O)CCCCC(=O)OCCCCCC` was tested, and the outcome was “inactive”. With `CCCCNC(=S)NCCCC` the outcome was “inactive”. For `CCCCC(CC)COS(=O)(=O)O` (stereo not drawn), the outcome was “inactive”. For `CCOC(=O)C1=NOC(c2ccccc2)(c2ccccc2)C1`, the outcome was “inactive”. `CCOC(=O)c1ccccc1C` was tested, and the outcome was “inactive”. In the case of `O=C(O)c1ccc2c(c1)C(=O)OC2=O`, the outcome is reported as “inactive”. In the case of `CCCCC(C=O)CC` (stereo not drawn), the outcome is reported as “inactive”. `CCCCC(CC)COC(=O)/C=C/c1ccc(OC)cc1` (stereo not drawn) was tested, and the outcome was “inactive”.
